Data taken from PubChem BioAssay (NCATS).
Records with an inconclusive call do not appear. A number with no mark means an inactive call. Calls of active or inactive are those of the source. Calls follow the shape of the dose curve; as a rule, active = well fitted inhibition curve with a large enough effect; inconclusive = small, poorly fitted or top-dose-only effect; inactive = flat fitted curve, though single readings scatter.

Target: Aldehyde dehydrogenase, mitochondrial (Homo sapiens) (UniProt P05091)
Experiment: qHTS for Inhibitors of the Aldehyde Dehydrogenase Family (ALDH2) Primary screen (AID 2061308);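 also: plate controls were vehicle for no effect and reference inhibitor for full effect; nearly all actives have a fitted effect of over 55% in size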
Details: ALDH2 enzyme inhibition qHTS, 1536-well; series mostly up to 56 µM; activity change, negative = inhibition: at the top concentration

SMILES	activity change, negative = inhibition	Potency
CC(=O)O[C@@H](C[C@@H]1C=C(C)C(=O)O1)[C@H](C)[C@H]1CCC2[C@@]3(C)CC[C@H](O[C@@H]4O[C@H](CO)[C@@H](O)[C@H](O)[C@H]4O[C@@H]4O[C@@H](C)[C@H](O)[C@@H](O)[C@H]4O)C(C)(C)C3CC[C@@]2(C)[C@@]12COC(=O)C2 (stereo not given in full)	13.6% [at 16.9 µM]	–
COC(=O)C1=CO[C@@H](O[C@@H]2O[C@H](CO)[C@@H](O)[C@H](O)[C@H]2O)[C@@H]2C(COC(C)=O)=C[C@H](O)[C@H]12	9.31% [at 28 µM]	–
C[C@@H]1O[C@@H](O[C@H]2[C@@H]3C=CO[C@@H](O[C@@H]4O[C@H](CO)[C@@H](O)[C@H](O)[C@H]4O)[C@@H]3[C@@]3(CO)O[C@@H]23)[C@H](O)[C@H](O)[C@H]1OC(=O)/C=C/c1ccc(O)cc1	-5.29% [at 16.9 µM]	–
C[C@@H]1O[C@@H](O[C@@H]2[C@@H](O)[C@H](O[C@@H]3[C@@H](O)[C@@H](O)[C@H](O[C@H]4[C@H](OC(=O)[C@]56CCC(C)(C)C[C@H]5C5=CCC7[C@@]8(C)C[C@H](O)[C@H](O[C@@H]9O[C@@H](C)[C@H](O)[C@@H](O)[C@H]9O)[C@@](C)(CO)C8CC[C@@]7(C)[C@]5(C)C[C@H]6O)O[C@H](C)[C@H](O)[C@@H]4O)O[C@H]3C)OC[C@H]2O)[C@H](O)[C@H](O)[C@H]1O (stereo not given in full)	0.778% [at 11.2 µM]	–
C[C@@H]1O[C@@H](O[C@H]2[C@H](OC(=O)[C@]34CCC(C)(C)C[C@H]3C3=CCC5[C@@]6(C)C[C@@H](O)[C@@H](O)[C@@](C)(CO)C6[C@H](O)C[C@@]5(C)[C@]3(C)CC4)OC[C@H](O)[C@@H]2O)[C@H](O)[C@H](O)[C@H]1O[C@@H]1OC[C@@H](O)[C@H](O[C@H]2O[C@H](C)[C@@H](O)[C@H](O)[C@@H]2O)[C@H]1O (stereo not given in full)	-2.16% [at 16.9 µM]	–
CC(C)C1NC(=O)C(CC2(O)c3ccccc3N3C(=O)C(Cc4ccccc4)NC32)NC1=O (stereo not given)	-11.9% [at 28 µM]	–
Cc1cccc(N2CCN(C(=O)c3cc(S(=O)(=O)N(C)C)ccc3N3CCCC3)CC2)c1C	-14.7%	–
CC1OC(O[C@@H]2[C@@H](O)[C@H](OC(=O)[C@]34CCC(C)(C)C[C@H]3C3=CCC5[C@@]6(C)CC[C@H](O[C@@H]7O[C@H](C(=O)O)[C@@H](O)[C@H](O[C@@H]8OC[C@@H](O)[C@H](O)[C@H]8O)[C@H]7O[C@@H]7O[C@H](CO)[C@H](O)[C@H](O)[C@H]7O)[C@@](C)(C=O)C6CC[C@@]5(C)[C@]3(C)C[C@H]4O)O[C@H](C)[C@@H]2OC2OC(C)C(OC3OCC(O)C(O)C3O)C(O)C2O)C(O)C(O)C1O (stereo not given in full)	9.81% [at 11.2 µM]	–
CC[C@@H](C)[C@@H]1OC2(C=C[C@H]1C)C[C@@H]1C[C@H](C/C=C(\C)[C@H](O[C@H]3C[C@H](OC)[C@H](O[C@H]4C[C@H](OC)[C@H](NC(C)=O)[C@H](C)O4)[C@H](C)O3)[C@H](C)/C=C/C=C3\CO[C@H]4[C@H](O)C(C)=C[C@@H](C(=O)O1)[C@@]34O)O2 (stereo not given in full)	0.859%	–
CC(=O)NC(Cc1ccccc1)C(=O)O (stereo not given)	-15.2% [at 81.8 µM]	–
C[C@@H]1CC[C@]2(C(=O)O[C@@H]3O[C@H](CO[C@@H]4O[C@H](CO)[C@@H](O)[C@H](O)[C@H]4O)[C@@H](O)[C@H](O)[C@H]3O)CC[C@]3(C)C(=CCC4[C@@]5(C)CC[C@H](O)[C@](C)(C(=O)O)C5CC[C@]43C)[C@@H]2[C@]1(C)O (stereo not given in full)	-4.89% [at 16.9 µM]	–
O=S(=O)(c1ccccc1)c1cnc2c(N3CCNCC3)cccc2c1	3.82%	–
CC1(C)CC[C@]2(C(=O)O)CC[C@]3(C)C(=CCC4[C@@]5(C)C[C@@H](O)[C@H](O)[C@](C)(CO)C5CC[C@]43C)[C@@H]2[C@@H]1O (stereo not given in full)	-1.28% [at 28 µM]	–
C/C=C(\C)C(=O)OC[C@H]1O[C@H](O[C@H]2O[C@H](CO)[C@@H](OC(=O)/C(C)=C/C)[C@H](O)[C@H]2O[C@@H]2O[C@H](CO)[C@@H](O)[C@H](O)[C@H]2O)[C@H](O[C@@H]2O[C@H](CO)[C@@H](O)[C@H](O)[C@H]2O)[C@@H](O)[C@@H]1O	-3.81% [at 16.9 µM]	–
COc1ccc(C2(O)c3ccccc3NC(=O)C2O)cc1 (stereo not given)	3.29%	–
C/C1=C\[C@H]2OC(=O)[C@@H](C)[C@@H]2CC/C(C(=O)O)=C/CC1	-20.5%	–
O=C(O)CCc1cccc(O)c1O[C@@H]1O[C@H](CO)[C@@H](O)[C@H](O)[C@H]1O	-2.13%	–
COC(=O)CC[C@@H](C)C1CCC2C3CCC4C[C@H](OC(C)=O)CCC4(C)C3C[C@H](O)C21C (stereo not given in full)	1.49%	–
O=S(=O)(c1ccc(S(=O)(=O)n2cnc3ccccc32)cc1)N1CCCCCC1	2.22% [at 28 µM]	–
COC(=O)[C@@]1(O)C=CC[C@@H]2[C@@]3(C)C[C@@H](c4ccoc4)OC(=O)[C@H]3CC[C@]21C	18.9%	–

SMILES	activity change, negative = inhibition	Potency
COc1cccc(Cn2ncc3c4sc(S(C)=O)cc4n(C)c3c2=O)c1 (stereo not given)	–	inactive
CC1(C(=O)O)CCCC2(C)C3=CCC4CC3(CCC12)CC4CO (stereo not given)	-1.76%	–
CN1CCc2cc(Cl)c(O)cc2[C@@H](c2cccc3c2OCC3)C1	-1.56%	–
COc1cc2ncnc(Nc3ccc(F)c(Cl)c3)c2cc1O	-12.4%	–
CC(/C=C/[C@]1(O)[C@@]2(C)CO[C@@]1(C)C[C@@H](O)C2)=C\C(=O)O[C@@H]1O[C@H](CO)[C@@H](O)[C@H](O)[C@H]1O	3.29% [at 28 µM]	–
COC(=O)C[C@H]1C(C)(C)[C@H](OC(=O)c2ccccc2)C2CC3=C4CC(=O)O[C@@H](c5ccoc5)[C@]4(C)CCC3[C@@]1(C)C2=O (stereo not given in full)	3.45% [at 28 µM]	–
CCOc1cccc(NC(=O)c2ccc(N3CCCC3)c(C(F)(F)F)c2)c1	-2.13%	–
C=CC1(C)C=C2C(=O)CC3C(C)(C)CCCC3(C(=O)O)C2(O)CC1 (stereo not given)	-5.07%	–
C[C@H]1[C@H](C)CC[C@]2(C(=O)O)CC[C@]3(C(=O)O)C(=CCC4[C@@]5(C)CC[C@H](O[C@@H]6O[C@@H](C)[C@H](O)[C@@H](O)[C@H]6O)C(C)(C)C5CC[C@]43C)[C@H]12 (stereo not given in full)	3.58% [at 16.9 µM]	–
CC1(C)CC2C3=CCC4C5(C)CCC(OC6OC(C(=O)O)C(O)C(O)C6OC6OC(CO)C(O)C(O)C6OC6OC(CO)C(O)C(O)C6O)C(C)(CO)C5CCC4(C)C3(C)CCC2(C)C(OC2OCC(O)C(OC3OC(CO)C(O)C(O)C3O)C2O)C1O (stereo not given)	5.84% [at 11.2 µM]	–
CCNc1nc(Nc2cc(F)c(C(=O)N3CCOCC3)cc2OC)ncc1C(F)(F)F	1.09%	–
C=C1C(O)C(OC(=O)c2ccccc2)C2C(C)(C(=O)O)CCCC2(C)C1CC/C(C)=C\CO (stereo not given)	12.7% [at 28 µM]	–
C[C@]12C=C[C@@]3(CCC4[C@](C)(CO)CCC[C@@]4(C)C3CC1)C2 (stereo not given in full)	-3.63%	–
CC(C)CCC[C@@H](C)[C@H]1CC[C@H]2[C@@H]3CC(=O)[C@H]4C[C@@H](O)CC[C@]4(C)[C@H]3CC[C@]12C	-1.52%	–
C=C1C(=O)O[C@@H]2/C=C(\C)C(=O)/C=C/[C@](C)(O)C[C@@H](OC(=O)C(C)C)[C@@H]12	13.8%	–
CCc1nn(CCO)c(CC)c1Oc1cc(C#N)cc(C#N)c1	0.46%	–
CC1(C)CCC2(C(=O)OC3OC(COC4OC(CO)C(O)C(O)C4O)C(O)C(O)C3O)CCC3(C)C(=CCC4C5(C)CCC(O)C(C)(C(=O)O)C5CCC43C)C2C1O (stereo not given)	0.718% [at 16.9 µM]	–
C=C(C)[C@@H]1CC[C@](C)(O)[C@@H](OC(=O)c2ccccc2)C1	1.92%	–
COC1CC(=O)C23C(=O)NC(Cc4c[nH]c5ccccc45)C2C(C)C2(C)OC2C3/C=C/CC(C)CC1O (stereo not given)	1.06% [at 28 µM]	–
C[C@@H]1C(=O)O[C@H](C)[C@H]1CC(=O)[C@](C)(O)[C@H]1CC[C@@]2(O)C3=CC(=O)[C@@H]4C[C@@H](O)[C@@H](O)C[C@]4(C)C3CC[C@]12C (stereo not given in full)	-3.92% [at 28 µM]	–
